Screening results as filed in PubChem BioAssay.
The list is not random: actives were taken first. Their share in the collection is about 7.4%.
NPR1 antag – Natriuretic polypeptide receptor (hNpr1) antagonism - Primary qHTS. Potency, µM (highest dose often 46.3 µM), most hits filed as inhibitors. Atrial natriuretic peptide receptor 1 (Homo sapiens), P16066. AID 1347048, 2019. hit rate 1.6% among 76,000. HEK293 hNpr1 GloSensor cGMP, ANP-stimulated luminescence; calls by dose curve; further: nearly all actives have a fitted effect of over 60% in size
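Compound pre-incubated 30 min at room temperature on GloSensor-loaded HEK293 cells stably carrying hNpr1 and the pGS-40F cGMP biosensor. Stimulation uses hNppA at 0.1 nM final; luminescence is taken at baseline and 20 min post-agonist.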
SNCA expr inhib – Primary qHTS assay for inhibitors of alpha-synuclein gene (SNCA) expression; AID 1671194, 2021; Potency, µM (titrated, usually from 57.2 µM), hits mostly inhibitors; HEK-293 SNCA-luciferase knock-in, luminescence, 24 h; hit rate 0.17% among 140,000; further: nearly all actives have a fitted effect of over 45% in size
HEK cytotox – Cytotoxic Profiling in HEK 293 Cell Line of Diverse Libraries Using Quantitative High-Throughput Screening; HEK 293 viability, ATP luminescence (CellTiter-Glo), 48-72 h; Potency, µM (series often up to 115 µM), usual class: inhibitors; hit rate 6.6% among 94,000; AID 1345083, 2018; further: nearly all actives have a fitted effect of over 60% in size
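Cytotoxicity was scored by loss of ATP-coupled luminescence (CellTiter-Glo) in HEK 293 cells. Compound treatment ran 48 or 72 hr at 37 degree Celsius, 5% CO2, 95% humidity.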
FLuc inh – Firefly luciferase inhibition profiling of diverse chemical library using quantitative high-throughput screening; Luciferin 4-monooxygenase (Photinus pyralis), P08659; Potency, µM (highest dose often 115 µM), actives largely listed as inhibitors; purified P. pyralis luciferase, luminescence, biochemical; hit rate 2.5% among 76,000; further: nearly all actives have a fitted effect of over 65% in size
Target sequence (P08659 whole entry, looked up): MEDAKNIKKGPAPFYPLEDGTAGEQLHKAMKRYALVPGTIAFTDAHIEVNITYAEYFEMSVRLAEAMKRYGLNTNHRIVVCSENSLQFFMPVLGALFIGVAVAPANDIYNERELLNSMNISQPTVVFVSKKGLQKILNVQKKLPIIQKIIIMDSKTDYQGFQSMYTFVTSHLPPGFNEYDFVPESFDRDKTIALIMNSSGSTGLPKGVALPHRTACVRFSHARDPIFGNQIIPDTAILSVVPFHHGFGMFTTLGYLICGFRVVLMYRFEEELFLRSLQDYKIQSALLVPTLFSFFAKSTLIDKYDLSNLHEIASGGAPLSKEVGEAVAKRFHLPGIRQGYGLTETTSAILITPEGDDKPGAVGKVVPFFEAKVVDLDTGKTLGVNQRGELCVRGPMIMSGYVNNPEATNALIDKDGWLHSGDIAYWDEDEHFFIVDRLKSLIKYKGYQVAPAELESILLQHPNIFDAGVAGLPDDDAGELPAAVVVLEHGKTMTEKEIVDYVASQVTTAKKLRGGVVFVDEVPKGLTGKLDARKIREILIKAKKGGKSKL
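Luminescence read by CCD imager after adding enzyme (10nM final) to wells holding compound, titrated in qHTS. Substrates 10uM each D-luciferin and ATP; buffer 50mM Tris acetate pH 7.5, 10mM Mg acetate, Tween-20, BSA.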
HEK293 viab – GF-AFC viability counterscreen for inhibitors of alpha-synuclein gene (SNCA) expression | HEK-293-SNCA-luc viability, GF-AFC fluorescence, 24 h | Potency, µM (highest dose often 57.1 µM), hits mostly cytotoxic | hit rate 0.12% among 150,000; further: nearly all actives have a fitted effect of over 30% in size
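HEK-293-SNCA-luc cells (1500/well) plated 24 h, then exposed 24 h to a dilution series; GF-AFC added 30 min at 37C, fluorescence 405/540 nm; normalised to medium-only and DMSO wells, Hill fit.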
3T3 cytotox – Cytotoxic Profiling in NIH 3T3 Cell Line of Diverse Libraries Using Quantitative High-Throughput Screening; NIH 3T3 viability, CellTiter-Glo ATP luminescence, 48-72 h; Potency, µM (titrated, usually from 96.7 µM), actives largely listed as inhibitors; hit rate 4.3% among 94,000; further: nearly all actives have a fitted effect of over 55% in size
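Cytotoxicity is measured as loss of cellular ATP: NIH 3T3 cells (400/well) are exposed to compound for 48 or 72 hr at 37 °C, then CellTiter-Glo luminescence is imaged after 10 min at room temperature.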
Of the large screens only hits and unclear results are named; the others gave an inactive call. Unless noted, the call rests on the fitted dose curve; in most records, active means well fitted curve in the direction sought with a large enough effect; inconclusive means small, poorly fitted or top-dose-only effect, or another doubt; inactive means no such curve, though single readings can be large; an effect the other way counts as inactive or inconclusive.

Cn1ccc2c(C(=O)NCCc3cnc[nH]3)nc(-c3cnn(Cc4ccccc4)c3)cc21	HEK cytotox inconclusive, 3T3 cytotox 79.4µM
O=C(NCC(=O)N1CCCCC1)c1cccc(-c2ccsc2)c1	HEK cytotox inconclusive, 3T3 cytotox inconclusive (no result: NPR1 antag, FLuc inh)
COC(=O)CNC(=O)C1CCCN1C(=O)c1cccc(-c2ccccn2)c1 (stereo unspecified)	none (no result: NPR1 antag, FLuc inh)
C[C@@H]1CN(c2ccc3nnc(-c4ccccn4)n3n2)C[C@H](C)O1	SNCA expr inhib inconclusive, HEK cytotox inconclusive, 3T3 cytotox 79µM
O=C(c1ccc(F)cc1)N1CCN(c2nccc(Nc3ccccc3Cl)n2)CC1	SNCA expr inhib inconclusive, HEK cytotox inconclusive, 3T3 cytotox inconclusive (no result: NPR1 antag, FLuc inh)
Cn1ccc2ccc(-c3nc(C4CCOC4)no3)cc21 (stereo unspecified)	FLuc inh 35µM, 3T3 cytotox inconclusive
COc1ccc(-c2cccc(C(=O)N3CCC(NC(=O)Nc4ccc(Cl)cc4)CC3)c2)nn1	HEK cytotox 45µM, 3T3 cytotox 25µM (no result: NPR1 antag, SNCA expr inhib, FLuc inh, HEK293 viab)
O=S(=O)(c1ccc(F)cc1)N1CCC(Oc2ccc(-c3noc(C4CC4)n3)cc2)C1 (stereo unspecified)	NPR1 antag inconclusive, HEK cytotox 28µM, 3T3 cytotox inconclusive
Cc1ccncc1-c1c(C)nn2c1N(Cc1cccc(OC(F)(F)F)c1)CCC2	NPR1 antag inconclusive, SNCA expr inhib inconclusive, HEK cytotox 32µM, HEK293 viab inconclusive, 3T3 cytotox inconclusive
CC(C)CNC(=O)c1ccc2c(c1)NC(C)(COc1ccc3[nH]ccc3c1)CO2 (stereo unspecified)	HEK cytotox inconclusive, 3T3 cytotox 89.1µM
CCN1c2cc(C(=O)Nc3cccc(OC)c3)ccc2C(=O)N2CCCC21 (stereo unspecified)	HEK cytotox inconclusive
COc1ccc(CC(=O)N2C[C@@H]3CCCN4CCC[C@@H]([C@H]34)[C@H]2CCCC(=O)NCC2CC2)cc1	none (no result: NPR1 antag, FLuc inh)
COc1ccc(-c2cc3c(ccn3C)c(C(=O)NCCc3cnc[nH]3)n2)cn1	HEK cytotox inconclusive, 3T3 cytotox 25.1µM
